Laboratory results from PubChem BioAssay (Tox21).
Calls of active or inactive are those of the source. Where a call stands in place of a potency, no number is given. Calls follow the shape of the full dose curve.

Target: Acetylcholinesterase (Homo sapiens) (UniProt P22303)
Assay: Acetylcholinesterase (AChE) small molecule antagonists: enzyme-based qHTS assay with human liver microsomes (AID 1347399); also: nearly all actives have a fitted effect of over 60% in size
Details: Potency: qHTS inhibition; outcome: qHTS inhibition; series mostly up to 115 µM
Method in brief: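 Recombinant human AChE (50 mU/mL in the enzyme mix) and human liver microsomes (0.25 mg/mL final) were preincubated with compound and NADPH (0.25 mg/mL final) for 30 min at 37 C. Acetylthiocholine/DTNB was then added; thiocholine was read colorimetrically after 10 min at room temperature.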

Sequence of Acetylcholinesterase (Homo sapiens) (P22303 whole entry, looked up): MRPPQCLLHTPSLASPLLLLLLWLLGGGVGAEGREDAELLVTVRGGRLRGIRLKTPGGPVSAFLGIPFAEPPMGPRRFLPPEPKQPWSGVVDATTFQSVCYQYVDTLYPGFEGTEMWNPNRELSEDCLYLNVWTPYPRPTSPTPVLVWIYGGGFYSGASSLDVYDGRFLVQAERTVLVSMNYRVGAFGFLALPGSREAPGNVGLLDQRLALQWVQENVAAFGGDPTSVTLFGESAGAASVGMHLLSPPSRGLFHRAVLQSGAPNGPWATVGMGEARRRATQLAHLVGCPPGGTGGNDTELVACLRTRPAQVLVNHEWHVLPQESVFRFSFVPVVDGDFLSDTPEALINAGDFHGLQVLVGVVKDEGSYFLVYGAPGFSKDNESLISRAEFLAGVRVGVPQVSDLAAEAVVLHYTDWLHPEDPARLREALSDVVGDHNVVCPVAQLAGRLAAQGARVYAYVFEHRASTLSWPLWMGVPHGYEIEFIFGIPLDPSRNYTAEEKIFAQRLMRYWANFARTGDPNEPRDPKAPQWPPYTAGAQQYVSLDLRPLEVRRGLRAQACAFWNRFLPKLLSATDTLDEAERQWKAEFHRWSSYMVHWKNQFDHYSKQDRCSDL

Compound	Potency
CC(O)C(CO)C(C)O (stereo not given)	inactive
CCO[Si](CCCN)(OCC)OCC	inactive
O=C(CS)Nc1ccccc1	inactive
C=CCCCCCCCCC=O	inactive
CCOC(=O)[C@H](CCc1ccccc1)N[C@@H](C)C(=O)N1Cc2ccccc2C[C@H]1C(=O)O	inactive
CCOCCOCC	inactive
O=Cc1ccc(Cl)c(Cl)c1	inactive
COS(C)(=O)=O	inactive
O=C(O)c1[nH]n(-c2ccc(S(=O)(=O)O)cc2)c(=O)c1N=Nc1ccc(S(=O)(=O)O)cc1	inactive
CC(=O)[C@@]1(O)CC[C@H]2[C@@H]3C[C@H](C)C4=CC(=O)CC[C@]4(C)[C@H]3CC[C@@]21C	inactive
CC(C)NCC(O)c1cc(O)cc(O)c1 (stereo not given)	inactive
C#C[C@]1(O)CC[C@H]2[C@@H]3CCc4cc(OC)ccc4[C@H]3CC[C@@]21C	inactive
CC(C)COC(=O)CCCCC(=O)OCC(C)C	inactive
CCCCC(CC)CN1C(=O)C2C3C=CC(C3)C2C1=O (stereo not given)	inactive
CCC1COC(=O)O1 (stereo not given)	inactive
